Menin MLL FP TR = displaces Texas Red mutant MLL peptide from human menin. Menin + Texas Red MLL mutant peptide, fluorescence polarization. hit rate 0.23% among 270,000. Potency, µM (doses to about 61.6 µM), usual class: inhibitors; active = well fitted inhibition curve with a large enough effect in the polarisation, with a control signal flat, not every such curve was filed as active; inconclusive = small, poorly fitted or top-dose-only effect, or effect the other way, or a change in a side signal; inactive = no such curve, though single readings can be large or run the other way; the % refers to the polarisation
MLL CXXC-DNA inh = MLL CXXC-DNA interaction inhibition; hit rate 0.037% among 290,000; MLL-CXXC / FITC-HOXA9 DNA fluorescence polarization; Q03164; AID 2662; Potency, µM (doses to about 115 µM), usual class: inhibitors; active = well fitted inhibition curve with a large enough effect in the polarisation, with a control signal flat, not every such curve was filed as active; inconclusive = small, poorly fitted or top-dose-only effect, or effect the other way, or a change in a side signal; inactive = no such curve, though single readings can be large or run the other way; the % refers to the polarisation
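Steps: dispense CXXC domain solution (7 uM) → pin compounds or unlabeled HOX-A9 DNA control → 5 min ambient → add FLSN-HOX-A9 solution (50 nM) → spin → 30 min ambient → fluorescence polarization. Tris pH 7.5/NaCl/DTT/BSA buffer.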
PKM2 activator = increases activity of human pyruvate kinase M2; AID 1631; P14618; Potency, µM (highest dose often 57.5 µM), most hits filed as activators; hit rate 0.34% among 260,000; purified PKM2, Kinase-Glo ATP luminescence, activation; response scale: 0% is enzyme alone, no compound; note: nearly all actives have a fitted effect of over 55% in size
Target sequence (P14618 whole entry, looked up): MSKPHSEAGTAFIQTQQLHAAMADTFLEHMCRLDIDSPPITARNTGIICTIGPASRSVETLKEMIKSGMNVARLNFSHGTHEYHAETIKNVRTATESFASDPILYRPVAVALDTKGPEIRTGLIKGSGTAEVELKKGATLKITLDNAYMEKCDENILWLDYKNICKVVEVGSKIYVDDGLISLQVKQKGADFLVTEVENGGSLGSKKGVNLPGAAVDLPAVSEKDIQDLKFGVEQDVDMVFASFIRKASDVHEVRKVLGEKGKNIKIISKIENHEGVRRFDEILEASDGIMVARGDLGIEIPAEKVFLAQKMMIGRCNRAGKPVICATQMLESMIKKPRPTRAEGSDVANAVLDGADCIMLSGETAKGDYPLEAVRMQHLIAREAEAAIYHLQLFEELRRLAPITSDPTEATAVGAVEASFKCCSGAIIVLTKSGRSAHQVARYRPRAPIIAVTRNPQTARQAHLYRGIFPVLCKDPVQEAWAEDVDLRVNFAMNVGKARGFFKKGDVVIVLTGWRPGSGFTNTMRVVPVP
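hPK-M2, >95% pure; 0.1 mM ADP / 0.5 mM PEP final; imidazole pH7.2 buffer w/ 7 mM MgCl2, 50 mM KCl; 1 h RT; Kinase-Glo lum. Intermediate enzyme activity for dual inhibitor/activator qHTS.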
Menin MLL FP FL = inhibitors of human menin-MLL interaction, wild-type MLL peptide; Fluorescence polarization, fluorescein-MLL peptide displacement from menin; 290,000 tested, under 10 active; FP activity change, % at 61.4 µM; active = well fitted curve in the direction sought with a large enough effect in the polarisation, not every such curve was filed as active; inconclusive = small, poorly fitted or top-dose-only effect, or effect the other way, or a change in a side signal; inactive = no such curve, though single readings can be large or run the other way; the % refers to the polarisation
HeLa viability = counter-screen for pyruvate kinase M2 activators: HeLa cytotoxicity; shares compounds with PKM2 activator; HeLa viability, CellTiter-Glo ATP luminescence, 24 h; activity change, negative = cytotoxicity, % at 57.5 µM; 230 tested, under 10 active; AID 1898
Hits are given with their value; - = inactive; ? = inconclusive; . = no result shown; [ ] = dose if it differs, or a comment. Rows were chosen to be rich in hits. Some 0.41% of all compounds tested hit in one or more screens of this group. Unless noted, calls come from the whole dose curve; as a rule, active = well fitted curve in the direction sought with a large enough effect; inconclusive = small, poorly fitted or top-dose-only effect, or another doubt; inactive = no such curve, though single readings can be large; an effect the other way counts as inactive or inconclusive.

SMILES	Menin MLL FP TR	MLL CXXC-DNA inh	PKM2 activator	Menin MLL FP FL	HeLa viability
CC(C)(C)c1ccc(CN2N=Nc3ccccc3S2(=O)=O)cc1	?	-	3.2µM	-	?
CC(CSC(=O)c1ccccc1)C(=O)N1C[C@@H](Sc2ccccc2)C[C@H]1C(=O)O (stereo partly specified)	-	-	.	-	.
CC(=O)Nc1sc(N/N=C\c2ccc(O)cc2)nc1-c1cccs1	.	-	22.4µM	-	.
O=S(=O)(c1ccc2c(c1)OCCO2)N1CCN(c2nc3ccccc3s2)CC1	-	-	4µM	-	-
CCN(CCO)c1nc(SC)nc2c1sc1nc(-c3ccco3)c3c(c12)CCC3	?	-	-	?	.
O=c1ccc2cc(S(=O)(=O)Nc3ccc(F)cc3)ccc2o1	-	-	?	-	.
COc1ccc(C(=O)/C=C/C(=O)N(CC(=O)NC2CCCCC2)Cc2ccccc2OC)c(O)c1	?	-	?	-	.
CC(=O)Nc1ccc(S(=O)(=O)c2ccc(C)cc2)cc1	-	-	14µM	-	.
CC(C)NC(=O)N1CC2(CCN(C(=O)c3ccncc3)CC2)C1	-	.	.	-	.
O=C(CN1C(=O)C(=O)c2ccccc21)NCCc1ccccc1	-	-	31.6µM	-	.
Cc1cc2c(s1)c1c(C)nn(Cc3ccccc3F)c(=O)c1n2C	.	.	.	.	-
CCn1c2cc(C)sc2c2cnn(Cc3ccccc3F)c(=O)c21	.	.	.	.	-
Cn1c2ccsc2c2cnn(Cc3ccccc3F)c(=O)c21	.	.	.	.	-
O=C(c1ccc(Cl)c(Cl)c1)c1cnc(Nc2ccccc2)s1	22.4µM	-	-	-	.
COc1cccc(NC(=O)CSc2nnc3cc(C)nc(N)n23)c1	-	-	1.8µM	-	-
O=c1c2cc3ccccc3n2cnn1Cc1ccccc1F	-	-	-	-	.
O=C1NN(c2ccccc2)C(=O)/C1=C/c1ccc(Sc2ccc(Cl)cc2)o1	.	-	-	?	.
O=c1c(-c2cccs2)nc2cnc(Oc3ccccc3)nc2n1C1CC1	-	.	.	?	.
Cc1cc2c(s1)c1cnn(Cc3ccc(Cl)cc3)c(=O)c1n2C	.	.	.	.	-
CCOC(=O)c1c(-c2ccccc2)csc1NC(=O)CSc1nnnn1C	-	-	3.5µM	-	?
CCOC(=O)N1CCN([N+]([O-])=NOc2cc(O/N=[N+](\[O-])N(CC)CC)c([N+](=O)[O-])cc2[N+](=O)[O-])CC1	-	.	.	-	.
CC(=O)Nc1sc(N/N=C\c2cccc(Cl)c2)nc1-c1cccs1	?	-	?	-	.
O=S(=O)(Nc1ccc2c(c1)OCCO2)c1ccc(F)c(F)c1	?	-	-	?	.
CC(Sc1ncc(C#N)c(N)n1)C(=O)Nc1ccccc1 (stereo unspecified)	-	-	4.5µM	-	-
O=S(=O)(c1ccc2c(c1)OCCO2)N1CCN(S(=O)(=O)c2ccccn2)CC1	.	.	.	.	-
SMILES	Menin MLL FP TR	MLL CXXC-DNA inh	PKM2 activator	Menin MLL FP FL	HeLa viability
Cc1ccc(NC(=O)CSC2=C(C#N)C(c3ccco3)C3=C(CCCC3=O)N2)cc1 (stereo unspecified)	?	-	4.5µM	-	-
COc1ccc(S(=O)(=O)N2CCC(C(=O)NCc3cccc(OC)c3)CC2)cc1	-	-	1.6µM	-	-
NS(=O)(=O)Nc1ccccc1Br	-	.	.	-	.
COCCn1c(=O)c(-c2cc(F)cc(F)c2)nc2cnc(OC)nc21	-	.	.	-	.
COC(=O)N1C(c2ccccc2)=Cc2ccccc2C1C1(C(=O)OC)CCCC1=O (stereo unspecified)	-	.	-[11.5 µM]	-	.
Cc1csc(NC(=O)CSc2nnc(C)s2)n1	-	-	-	-	.
COc1ccc(C(=O)/C=C/C(=O)N(CC(=O)NC2CCCCC2)Cc2ccccc2)c(O)c1	-	-	3.5µM	-	?
O=S(=O)(c1ccc2c(c1)OCCO2)N1CCN(S(=O)(=O)c2ccc3c(c2)OCCO3)CC1	.	.	.	.	-
Cc1cc(NC(=O)CSc2nc3ccccc3c(=O)n2Cc2ccc(F)cc2)no1	-	-	-	-	.
COC(=O)c1cc2c(s1)c1cnn(Cc3ccccc3F)c(=O)c1n2C	.	.	.	.	-
Cc1ccc(CCC(=O)Nc2nccs2)o1	-	-	20µM	-	-
CC[C@@]1(O)C[C@H](O[C@H]2C[C@@H](N(C)C)[C@@H](O[C@H]3C[C@@H](O)[C@@H](O[C@H]4CCC(=O)[C@@H](C)O4)[C@@H](C)O3)[C@@H](C)O2)c2c(cc3c(c2O)C(=O)c2c(O)cccc2C3=O)[C@H]1C(=O)OC	-	?	.	?	.
O=C1C[C@@H](c2ccccc2Cl)N1S(=O)(=O)c1ccccc1[N+](=O)[O-]	-	.	.	-	.
